An excerpt weighted towards active compounds, which were near 5.7% of everything screened.
NPSR antagonist: qHTS Assay for Antagonists of the Neuropeptide S Receptor: cAMP Signal Transduction. CHO-NPSR cells, cAMP TR-FRET, antagonist mode. Potency, µM (highest dose often 38.3 µM), for inactives: at the highest dose activity change, negative = inhibition, most hits filed as inhibitors. 220,000 compounds, 1% hits; note: nearly all actives have a fitted effect of over 50% in size
Gal4-VP16 FLuc: VP16 counterscreen qHTS for inhibitors of ROR gamma transcriptional activity; Drosophila S2 Gal4-VP16 UAS-luciferase, luminescence, 20 h; Potency, µM (highest dose often 53.6 µM), for inactives: at the top dose activity, negative = inhibition, hits mostly inhibitors; 310,000 compounds, 3.5% hits; AID 2546, 2010;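 note: Gal4-VP16 expression switched on by copper sulfate through the metallothionein promoter; nearly all actives have a fitted effect of over 50% in size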
B2AR arrestin: qHTS assay of beta-arrestin-biased ligands of beta2-adrenergic receptor. Beta-2 adrenergic receptor (Homo sapiens), P07550. beta-arrestin recruitment to beta2AR, cell-based reporter. Potency, µM (highest dose often 46.1 µM), for inactives: at the highest dose activation, actives largely listed as activators. 330,000 compounds, 0.02% hits;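 note: 0% = DMSO controls and full agonism = EC100 isoproterenol or metaproterenol; nearly all actives have a fitted effect of over 65% in size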
RORgamma inh: qHTS for inhibitors of ROR gamma transcriptional activity; Nuclear receptor ROR-gamma (Mus musculus), P51450; Drosophila S2 Gal4-RORgamma UAS-luciferase reporter, 20 h; Potency, µM (titrated, usually from 53.6 µM), for inactives: at the highest dose activity change, negative = inhibition, usual class: inhibitors; 310,000 compounds, 5.4% hits; AID 2551, 2010; note: nearly all actives have a fitted effect of over 60% in size
Target sequence (P51450 whole entry, looked up, the tested form may be a part): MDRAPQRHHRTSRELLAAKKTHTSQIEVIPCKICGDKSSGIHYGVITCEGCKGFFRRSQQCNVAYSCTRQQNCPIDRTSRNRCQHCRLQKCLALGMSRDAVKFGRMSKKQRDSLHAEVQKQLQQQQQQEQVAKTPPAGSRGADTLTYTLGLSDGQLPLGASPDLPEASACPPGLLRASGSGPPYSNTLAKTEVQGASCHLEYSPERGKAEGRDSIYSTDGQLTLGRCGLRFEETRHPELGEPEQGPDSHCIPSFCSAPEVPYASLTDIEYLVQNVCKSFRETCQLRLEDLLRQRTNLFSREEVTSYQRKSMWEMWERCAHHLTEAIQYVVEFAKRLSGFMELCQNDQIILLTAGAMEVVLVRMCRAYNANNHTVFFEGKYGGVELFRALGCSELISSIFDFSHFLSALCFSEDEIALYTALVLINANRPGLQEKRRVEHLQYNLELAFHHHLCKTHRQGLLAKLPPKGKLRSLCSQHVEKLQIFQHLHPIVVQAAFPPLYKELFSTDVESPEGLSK
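Schneider cells (Drosophila), stable Gal4 DBD–ROR gamma + UAS-luc; 1 hr cmpd preincubation; Cu2+ induction 700 uM final; 20 hr ambient; luminescence.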
Numbers without * were called inactive; ? = inconclusive; nt = not tested or not shown; [ ] = another dose, or the depositor's remark. Calls come from the whole dose curve; as a rule, active = well fitted curve in the direction sought with a large enough effect; inconclusive = small, poorly fitted or top-dose-only effect, or another doubt; inactive = no such curve, though single readings can be large; an effect the other way counts as inactive or inconclusive. Unless noted, % is set by controls: 0 for no effect and ±100 for the full control effect; potency is the fitted concentration of half-maximal effect.

SMILES	NPSR antagonist	Gal4-VP16 FLuc	B2AR arrestin	RORgamma inh
Cc1cccc(CS(=O)(=O)c2ncc(Cl)c(C(=O)NCc3ccccc3)n2)c1	nt	3.2µM*	0%	5.6µM*
O=C(COc1ccccc1F)c1ccc(O)cc1O	-7%[46.1 µM]	?	0%	3.2µM*
O=C1/C(=C/c2cccnc2)SC(=S)N1C1CCS(=O)(=O)C1 (stereo not given)	-7%[46.1 µM]	?	0%	11µM*
COc1cccc(/C=N/NC(=S)NCCc2ccccc2)c1	nt	?	4%	16µM*
O=C(c1nnsc1S(=O)c1ccc(Cl)cc1)N1CCOCC1 (stereo not given)	-6%	3.5µM*	0%	1.1µM*
CCCCN(CC)CCCNC(=O)C1CCN(c2ncnc3c2sc2cccc(F)c23)CC1	-57%	-5%	-1%	-30%
COc1ccccc1C(=O)NCCC(=O)Nc1ncccc1C	nt	8.9µM*	0%	5.6µM*
Cc1cccc(-n2ccnc2SCC(=O)Nc2nccs2)c1C	-3%[46.1 µM]	10%	-1%	?
COC(=O)N1[C@H]2CC[C@@]3(C)C=C(C)O[C@]1(C)C3c1ccccc12	nt	-3%	nt	17%
COc1cc(C(=O)ON=C2C3CC4CC(C3)CC2C4)cc(OC)c1OC	nt	?	0%	?
CC1=C(C(=O)OCc2ccccc2)C(c2ccc3ccccc3c2)NC(=O)N1CCCC(=O)O (stereo not given)	nt	-4%	0%	11µM*
COc1ccc(C(=O)N2CCN(c3ncnc4c(-c5ccccc5)nsc34)CC2)cc1	-13%[46.1 µM]	2%	-1%	-4%
O=C(Nc1ccc(NC(=O)c2ccco2)cc1)c1ccc2c(c1)OCO2	1%[46.1 µM]	?	0%	22µM*
C=CCN1C(=O)/C(=C2/Sc3ccccc3N2CC)SC1=S	nt	-21%	-1%	-29%
Clc1ccc(SCc2cn3ccccc3n2)cc1	-4%	-12%	0%	8.9µM*
Cc1cccc(C(=O)NNC2=C(C(=O)C(F)(F)F)CCC2)c1O	-17%[46.1 µM]	10µM*	0%	6.3µM*
O=C(c1cccc(C(F)(F)F)c1)C1CCCN(C(=O)CCn2cnnn2)C1 (stereo not given)	5%	2%	0%	14%
CSc1ccc2c(c1)N(CC[C@H]1CCCCN1C)c1ccccc1S2	nt	-11%[17 µM]	nt	9%[16.9 µM]
Cc1cc(C)cc(NC(=S)N2CCN(S(=O)(=O)c3ccccc3)CC2)c1	nt	?	0%	11µM*
COc1ccc(OC)c2c1sc(=NC(=O)C(C)C)n2C	-23%[46.1 µM]	20µM*	0%	0%
NNc1nc2ccc(F)cc2s1	-11%	?	0%	?
O=C(CN(C(=O)CCC(=O)Nc1ccccn1)c1ccccc1F)NCc1ccc2c(c1)OCO2	nt	-3%	0%	15%
CCc1ccc2[nH]c(=O)c(-c3ccccc3)c(O)c2c1	nt	-8%	0%	-7%[1.91 µM]
N#Cc1ccc(CN2CCCC3(CCN(C(=O)c4cnccn4)CC3)C2)cc1	nt	-11%	nt	0%
Cc1ccc(NC(=S)c2ccc(N(C)C)cc2)cc1	-35%	?	0%	10µM*
SMILES	NPSR antagonist	Gal4-VP16 FLuc	B2AR arrestin	RORgamma inh
CCOc1cc(C(=O)OCC(=O)Nc2cccc(S(=O)(=O)NC3=NCCCCC3)c2)cc(OCC)c1OCC	nt	nt	0%	nt
COC(=O)C1=C(C)N(Cc2ccccc2)C2=C3C(=O)CCCC3[C@@](O)(C(=O)OC)C(=O)N2C1c1ccccc1 (stereo not given in full)	nt	-11%[10 µM]	nt	2%[10 µM]
CCOc1ccc(NC(=S)N2CCN(C/C=C/c3ccccc3)CC2)cc1	-35%	?	0%	14µM*
N=S(=O)(O)Cc1noc2ccccc12	-4%[46.1 µM]	nt	nt	nt
O=C(O)C1CC=CCC1C(=O)N1CCN(c2nc(-c3ccccc3Cl)c3cc(Br)ccc3n2)CC1 (stereo not given)	13µM*	-6%	0%	37%
Oc1ccc(/C=N/Nc2ncc(Br)cn2)c(O)c1	-24%	?	-2%	?
CN(Cc1ccccc1)S(=O)(=O)c1ccc(C(=O)Nc2nnc(C3CC3)o2)cc1	-3%[46.1 µM]	0.56µM*	0%	0.28µM*
COc1ccc(Cl)cc1NC(=O)C(C)N1CCN(C/C=C/c2ccccc2)CC1 (stereo not given)	10µM*	10%	0%	-34%
O=C(Nc1nnc(-c2ccc(F)cc2)o1)C1CCCN1S(=O)(=O)c1cccs1 (stereo not given)	nt	nt	-2%	nt
O=C(O)c1cc(-c2cccnc2)nc2ccccc12	8%	-4%	0%	6%
COc1cc(/C=N/Nc2ncc(C(F)(F)F)cc2Cl)cc(OC)c1OC	-28%	20µM*	0%	?
Cc1cc(-c2nnc(SCC(=O)NC3CCCC3)o2)no1	-12%[46.1 µM]	0%	-1%	-9%
COC(=O)C1=C[C@@H](C(=O)OC)C2C3=C(C(=O)[C@@]2(C)NC(=O)c2ccccc2)[C@H](C)[C@@H]2C(=O)N(C)C(=O)[C@@H]2[C@@H]3C1 (stereo not given in full)	nt	-2%	nt	1%
O=C(/C=C/c1ccccc1)NC(=S)Nc1ccccc1C(=O)NC1CCCCC1	-7%[46.1 µM]	?	-1%	11µM*
CN1CCc2nc(SCC(=O)Nc3ccc(F)cc3)c(C#N)cc2C1	-9%[46.1 µM]	nt	0%	15%[0.365 µM]
CCOc1cccc2oc(-c3ccccc3Cl)cc(=O)c12	nt	?	nt	-41%
Cc1[nH]c2ccccc2c1C(=O)/C=C/c1ccccc1Cl	-31%	13%	0%	-35%[10 µM]
Cc1ccc(C(=O)Nc2ccc3c(c2)CCC3)o1	-24%[46.1 µM]	13µM*	0%	?
Oc1ccc(Br)cc1/C=N/Nc1ncc(-c2ccccc2)cn1	3%	-14%	0%	11µM*
O=C(N/N=C/c1ccc(Br)cc1)c1ccc(Br)o1	-6%	16%	0%	-4%
COC(=O)c1ccc(C(=O)Nc2nnc(-c3cccnc3)o2)cc1	-2%	2.8µM*	0%	2.5µM*
CCN(CC)S(=O)(=O)c1ccc(Oc2ccccc2)c(N)c1	-14%	0%	0%	52%
COc1ccc(C(C(=O)NC2CCCC2)N(C(=O)c2ccco2)c2cc3c(cc2C(C)=O)OCO3)cc1 (stereo not given)	nt	5%	0%	0%
CCCSC(=S)c1c(C)[nH]n(-c2ccccc2)c1=O	?	0.79µM*	-1%	0.32µM*
CCN1CCN(C(=O)c2ccc(Cl)c(S(=O)(=O)N3CCCCC3)c2)CC1	nt	4%	0%	-13%
SMILES	NPSR antagonist	Gal4-VP16 FLuc	B2AR arrestin	RORgamma inh
O=C(Nc1ccc(Cl)cc1)c1cc2c(cc1O)[nH]c1ccccc12	-50%	18µM*	0%	-35%
CN(C(=O)CSc1nc2scc(-c3ccccc3)c2c(=O)[nH]1)c1ccccc1	nt	nt	0%	nt
O=C(COC(=O)c1cccc(S(=O)(=O)N2CCN(c3ccccc3)CC2)c1)NCc1ccco1	-16%[46.1 µM]	10µM*	-1%	8.9µM*
CCOC(=O)N1CCN(C(=O)CCCn2c(=S)[nH]c3ccc(Br)cc3c2=O)CC1	-14%[46.1 µM]	?	0%	13µM*
Clc1ccc(CCNc2ncnc3nc[nH]c23)cc1	-8%	11µM*	0%	-22%
COc1ccc2oc(=O)c(C(=O)Nc3ccccc3C)cc2c1	nt	?	0%	0.89µM*
CCOC(=O)[C@@H]1[C@H]2COc3ccccc3[C@@H]2N2C(=O)N(c3ccc(OC)cc3)C(=O)[C@@]12C	nt	7%	0%	-42%
O=C(CCN1CCOCC1)N/N=C/c1cc(Br)cc(Br)c1O	43%	5µM*	0%	1.4µM*
O=C(OCC1CO1)C1CCCCC1C(=O)OCC1CO1 (stereo not given)	nt	1%	nt	26%
CCn1cc(C2=NC(CCSC)CO2)c2ccccc21 (stereo not given)	-10%	?	0%	7.9µM*
Cc1cccc(C(=O)Nc2ccnc(-c3cccnc3)n2)c1	7%	-8%	0%	-7%

Bioassay records from PubChem.
